From PubChem BioAssay AID720541 (National Center for Advancing Translational Sciences (NCATS), 2013)
Screen size: about 1,300 compounds; about 420 (32%) were called active. Another 32% or so got no clear call; they are omitted. Calls follow the shape of the dose curve; as a rule, active = well fitted inhibition curve with a large enough effect; inconclusive = small, poorly fitted or top-dose-only effect; inactive = no such curve, though single readings can be large or run the other way. The list shows a part of the results. Entries that show only a call come without a potency.

Molecular target: C-terminal-binding protein 1 (Homo sapiens) (UniProt Q13363)
Test: qHTS for Inhibitors of the Phosphatase Activity of Eya2: Carboxyl-terminal binding protein (CtBP) Counterscreen for Cherry-picked Compounds; also: nearly all actives have a fitted effect of over 65% in size
Conditions: purified protein-protein binding, AlphaScreen, 3 h; series mostly up to 46.1 µM
Text: The Eya protein family is an essential co-activator of the Six1 transcription factor. Six1 is a developmental gene that is abnormally re-expressed in a large percentage of breast cancers. This over-expression plays a causal role in the initiation and metastatic development of breast cancers. The Eya family of protein is also found to contain a unique HAD phosphatase domain with protein tyrosine phosphatase activity which can potentially play a role in Six1-mediated breast tumorigenesis. Recently, Eya2 is found to dephosphorylate the histone variant H2AX and direct cells towards DNA repair instead of apoptosis in the event of DNA damage.
A 1536 well format, fluorescence based qHTS assay was developed and used to target the phosphatase activity of Eya2 (AID 488837). In addition, a CtBP counterscreen was developed using the AlphaScreen technology to evaluate compound selectivity to target […]. The data herein reports the activity of the cherry-picked compounds against the CtBP AlphaScreen. Compounds that are active or have > 100 fold selectivity vs. the Eya2 activity were excluded for further characterization. Inactivity is the desired outcome for the CtBP counterscreen.
NIH Chemical Genomics Center [NCGC]
NIH Molecular Libraries Probe Centers Network [MLPCN]
Assay Submitter (PI): Rui Zhao, University of Colorado Denver
Four microliters of reagent (25 nM GST-E1A, 25 nM CtBP-6x HIS) was dispensed in a 1536 well Greiner plates. Twenty-three nanoliter of test compounds (final concentration of 2.5 nM - 46 uM) and positive control E1A peptide inhibitor (final concentration of 0.14 nM - 4.6 uM) were added to the plates using the Kalypsys pintool equipped with a 1536 pin head. The plates was then incubated at room temperature for 2 hours followed by addition of 1 uL Alpha bead donor / acceptor mix (20 ug/mL final concentration). The assay plates were incubated for additional 1 hour at room temperature and protected from light. The AlphaScreen signal was obtained using the PerkinElmer EnVision plate reader using the 680 nm excitation and 520 - 620 nm emission filters. The data was normalized to the E1A peptide inhibitor for maximum inhibition and DMSO treated wells as negative control.
Potency is read from the fitted curve at half-maximal effect.

Row | Compound | Potency
1 | COC1C(O)C(C)OC(OC2C(Oc3cccc4c(O)c5c(=O)oc6ccc(C)c7c(=O)oc(c34)c5c67)OC(C)C(O)C2O)C1O (stereo not drawn) | inactive
2 | CN(C)c1ccc(N=Nc2ccccc2)cc1 | 4.78 µM (active)
3 | C=CCN1C(=O)/C(=C/c2ccc(Br)s2)C(=O)NC1=S | inactive
4 | COc1ccccc1N1CCN(CCc2c[nH]c3cc4c(cc23)OCO4)CC1 | 13.5 µM (active)
5 | CCOC(=O)c1cc2c(cn1)[C@@H](CCO)NC2 | inactive
6 | COc1cccc2c1C(=O)c1c(O)c3c(c(O)c1C2=O)C[C@@](O)(C(=O)CO)C[C@@H]3O[C@H]1C[C@H](N)[C@H](OC2CCCCO2)[C@H](C)O1 (stereo partly drawn) | 7.57 µM (active)
7 | Cc1ccc(/C=C2\C(=O)NC(=S)N(c3cccc(F)c3)C2=O)o1 | inactive
8 | CCOC(=O)CCCc1cc[c]([Sb](=[O])([OH])[OH])cc1 | inactive
9 | CCOc1ccc(N2C(=O)/C(=C/c3ccc(C)o3)C(=O)NC2=S)cc1 | inactive
10 | N[C@@H](Cc1cc(I)c(O)c(I)c1)C(=O)O | 8.49 µM (active)
11 | O=C1NC(=O)N(c2ccc(Cl)cc2)C(=O)/C1=C\c1ccc(Sc2nc3ccccc3[nH]2)o1 | inactive
12 | CN(C)S(=O)(=O)c1ccc(C(=O)NNc2nc(-c3ccccc3)c3cc(Br)ccc3n2)cc1 | 8.49 µM (active)
13 | Cc1cc(/C=C2\C(=O)NC(=O)N(c3ccc(Br)cc3)C2=O)c(C)n1-c1cc(C(=O)O)cc(C(=O)O)c1 | inactive
14 | COC(=O)C1=C(C)NC(C)=C(C(=O)OC)C1c1ccccc1[N+](=O)[O-] | 10.7 µM (active)
15 | Cc1ccc2c(C)c3ccc4ccccc4c3c[n+]2c1 | 13.5 µM (active)
16 | Cc1c(C(=O)c2cccc3ccccc23)c2cccc3c2n1[C@H](CN1CCOCC1)CO3 | inactive
17 | O=C(O)CCCOc1ccc(Cl)cc1Cl | inactive

Row | Compound | Potency
18 | CCOc1cc2c(cc1OCC)-n1cccc1C(c1ccc(F)cc1)NC2 (stereo not drawn) | inactive
19 | CC(N)[C@H](O)c1ccc(O)c(O)c1 (stereo partly drawn) | inactive
20 | CN(C)c1ccc(C=C2C=CC=C2)cc1 | inactive
21 | O=C(O)c1cc[c]([Sb](=[O])([OH])[OH])cc1[N+](=O)[O-] | inactive
22 | C[C@H]1CCC[C@H](O)CCCCCc2cc(O)cc(O)c2C(=O)O1 | inactive
23 | Cc1nc2ccccc2c(=O)n1-c1ccc(Cl)cc1[N+](=O)[O-] | inactive
24 | Cc1c(N=Nc2c(O)[nH]c(=O)[nH]c2=O)c(=O)n(-c2ccccc2)n1C | 2.13 µM (active)
25 | O=C1NC(=S)NC(=O)C1=Cc1ccc(Br)s1 | inactive
26 | COC(=O)C1=C(c2ccc(F)cc2OCc2ccccc2)C[C@@H]2CC[C@H]1N2C(=O)NCc1ccc(N(C)C)cc1 | 10.7 µM (active)
27 | O=C1NC(=O)N(c2ccc(Br)cc2)C(=O)/C1=C/c1ccsc1 | inactive
28 | CNc1ccc2nc3ccccc3[n+](C)c2c1 | 8.49 µM (active)
29 | CCC(COC(=O)c1cc(OC)c(OC)c(OC)c1)(c1ccccc1)N(C)C (stereo not drawn) | inactive
30 | O=C(Cc1ccccc1)c1ccccn1 | 10.7 µM (active)
31 | C=C1C(=O)O[C@@H]2C[C@@H](C)[C@@H]3C=CC(=O)[C@@]3(C)[C@@H](OC(=O)CC(=O)O[C@H]3[C@@H]4C(=C)C(=O)O[C@@H]4C[C@@H](C)[C@@H]4C=CC(=O)[C@]43C)[C@H]12 | 8.49 µM (active)
32 | COC(=O)C1=C(c2cccc(OCc3ccccc3)c2)C[C@@H]2CC[C@H]1N2C(=O)NCCCc1ccccc1 | inactive
33 | COc1ccc(-c2cc(=NCCC(=O)O)c3cc(C)ccc3o2)cc1 | 10.7 µM (active)
